Source: PubChem BioAssay (NCI)
The panel holds about 79,000 compounds, 15% with a hit somewhere; the sample as a whole holds those more often. Calls of active or inactive are those of the source. No stated cut-off is given here; in the data, active means growth inhibition above about 70%; inactive means the rest.

Legend:
[1] = NCI Yeast Anticancer Drug Screen. Data for the rad50 strain (AID 155);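 further: 0% = growth of vehicle-only cultures of the same strain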; settings: S. cerevisiae rad50 strain growth inhibition; at 50.0 µM; stronger effect = higher value
In short: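 Growth of the mutant yeast was measured after compound exposure and referenced to vehicle-treated cultures.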

[2] = NCI Yeast Anticancer Drug Screen. Data for the mec2-1 strain (AID 157); settings: S. cerevisiae mec2-1 strain, at 50.0 µM, stronger effect = higher value
In short: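 Cells of the genetically defined mec2-1 yeast strain are incubated with test compound. Inhibition of growth is calculated against vehicle-treated controls.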

[3] = NCI Yeast Anticancer Drug Screen. Data for the sgs1 mgt1 strain (AID 161);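 further: 0% = growth of cultures given vehicle only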; settings: S. cerevisiae sgs1 mgt1 strain, at 50.0 µM, stronger effect = higher value
In short: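 Read-out: growth inhibition vs vehicle controls. Cells: mutant yeast strain deficient in DNA damage repair.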

[4] = NCI Yeast Anticancer Drug Screen. Data for the cln2 rad14 strain (AID 165);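 further: 0% = growth equal to vehicle treated cultures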; settings: S. cerevisiae cln2 rad14 strain, at 50.0 µM, stronger effect = higher value
In short: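 The screen exposed genetically defined yeast (cln2 rad14) to test compounds and scored growth inhibition relative to vehicle-treated controls.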

[5] = NCI Yeast Anticancer Drug Screen. Data for the bub3 strain (AID 167); settings: S. cerevisiae bub3 mutant strain, at 50.0 µM, stronger effect = higher value
In short: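 Whole-cell yeast assay. The mutant strain was incubated with compounds, and growth inhibition was determined by comparison with vehicle-treated cells.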

[6] = NCI Yeast Anticancer Drug Screen. Data for the mlh1 rad18 strain (AID 175); settings: S. cerevisiae mlh1 rad18 strain growth inhibition; at 50.0 µM; stronger effect = higher value
In short: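 Compound-treated yeast growth, normalised to vehicle controls. Strain bears defined DNA repair mutations.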

Measured: growth inhibition

CC(=O)c1cccc(NC(=O)N2CCN(c3ccccc3)CC2)c1
inactive: [1] 11.4% | [2] 34% | [3] 20% | [4] 1.25% | [5] 23.9% | [6] 16.6%

Cc1cc(C)c(C)c(Br)c1
inactive: [1] 5% | [2] 4.6% | [3] -0.55% | [4] -33.1% | [5] 2.4% | [6] 4.9%

CC1CCCC(C(O)CC2CC(=O)NC(=O)C2)C1O (stereo not drawn)
inactive: [1] 17.4% | [2] -3.65% | [3] 3.5% | [4] -29.8% | [5] 1.7% | [6] 4.45%

O=c1c2c([nH]c3c1ccc1[nH]c4c(c(=O)c13)CCCC4)CCCC2
inactive: [1] -18.9% | [2] -0.75% | [3] -12.6% | [4] -13.6% | [5] -8.5% | [6] -2.3%

Cn1c(-c2ccc(Br)cc2)cc2[nH]c(=S)nc(N)c2c1=O
inactive: [1] -16.8% | [2] -23.9% | [3] -14% | [4] -12.3% | [5] -7.75% | [6] 2.5%

CCCCCCC1CCCCC1
inactive: [1] -35% | [2] -41.7% | [3] -29% | [4] 19.9% | [5] -28.8% | [6] -20%

O=C(NCCCN1CC2CCCC2C1)C(c1ccccc1)c1ccccc1 (stereo not drawn)
inactive: [1] -22.9% | [2] -2.55% | [3] -41.8% | [4] -5.3% | [5] -10.7% | [6] -24.3%

Oc1[nH]c2ccccc2c1N=Nc1nc(-c2ccccc2)cs1
inactive: [1] -40.6% | [2] -52% | [3] -46% | [4] -0.9% | [5] -30.4% | [6] -18.8%

O=C(Nc1cccc2c1[nH]c1c(-c3ccccc3)nccc12)c1ccccc1[N+](=O)[O-]
inactive: [1] 58.1% | [2] 45.1% | [3] 49.2% | [4] 23.2% | [5] 42.6% | [6] 51.5%

CCN(CC)c1ccc(/C=N\NC(=S)N/N=C/c2ccc(N(CC)CC)cc2)cc1
inactive: [1] -2.3% | [2] 0.85% | [3] 7.9% | [4] 33% | [5] -0.95% | [6] -1.1%

O=C(Nc1ccccc1C(=O)N/N=C/c1ccccc1O)c1ccccc1Cl
inactive: [5] 68.3%
active: [1] 73.3% | [2] 91% | [3] 91.4% | [4] 84.8% | [6] 90.8%

COc1ccc(S(=O)(=O)N/N=C/c2cccc([N+](=O)[O-])c2O)cc1
inactive: [1] 9.3% | [2] -3.7% | [3] 19.7% | [4] 2% | [5] 12% | [6] 32.6%

O=C(NC(CCS(=O)(=O)n1ccnc1)C(=O)OCc1ccccc1)OCc1ccccc1 (stereo not drawn)
inactive: [1] 12.7% | [2] -4.95% | [3] -18.2% | [4] 11.2% | [5] -4.7% | [6] 1.6%

Cn1c(COC(=O)NC2CCCCC2)c(COC(=O)NC2CCCCC2)c2ccc3cc(C=O)ccc3c21
inactive: [1] 5.95% | [2] 7.85% | [3] -14.5% | [4] -3.95% | [5] -10.4% | [6] -27.3%

CC(C)(C[NH-])C[NH-].[Cl][Pt+2][Cl]
active: [6] 87.7%
inactive: [1] -22.3% | [2] 13.3% | [3] 20.2% | [4] 18.6% | [5] 16.6%

CCCCCCCCCCCCCCCC(=O)O (tested in a mixture with another compound)
inactive: [1] 7.65% | [2] -1.5% | [3] -18.2% | [4] 33.8% | [5] 12.1% | [6] -11.4%

Cc1cc(C)c2c(=O)cc(-c3cccc(Cl)c3)[nH]c2n1
inactive: [1] 15.6% | [2] -12.4% | [3] -25% | [4] -23.8% | [5] -50.7% | [6] -65.7%

O=C1C[C@H]2CCCC[C@@H]2O1
inactive: [1] 2% | [2] 3.55% | [3] 26.5% | [4] 39.1% | [5] -13.5% | [6] -6%

O=C(Nc1cccc2c1C(=O)c1c(NC(=O)c3ccccc3)ccc(Nc3cccc4c3C(=O)c3ccccc3C4=O)c1C2=O)c1ccccc1
inactive: [1] 8.05% | [2] -2.65% | [3] 0.9% | [4] 10% | [5] 9.05% | [6] 3.45%

CC(=O)c1ccc[cH-]1.[Fe+2].c1cc[cH-]c1
inactive: [1] 13.5% | [2] 9.75% | [3] 12.9% | [4] 4.25% | [5] 23.2% | [6] 11.3%

Cc1ccc(Nc2nc(C)c(C(=O)C/C(=N/NC(N)=S)C(=O)Nc3cc(Cl)cc(Cl)c3)s2)cc1
inactive: [1] -13.3% | [2] -13.1% | [3] 15.6% | [4] 22.1% | [5] -13.4% | [6] -27.8%

NCCCOCCO
inactive: [1] -2.9% | [2] -0.5% | [3] -8.4% | [4] 8.3% | [5] 16.4% | [6] 4.35%

CC1NC(=O)c2c(-c3ccccc3)nn(-c3ccccc3)c2NC1=O (stereo not drawn)
inactive: [1] 1.35% | [2] -2.4% | [3] 11.8% | [4] -3.85% | [5] 3.15% | [6] -33.2%

CN1CCC(c2ccccc2)(C(O)(c2ccccc2)c2ccccc2)CC1
inactive: [1] 3.15% | [2] 1.25% | [3] -6% | [4] 12.1% | [5] 0.65% | [6] 12.7%

O=c1[nH]c(=O)c2c(Cl)cccc2[nH]1
inactive: [1] 7.2% | [2] 9.9% | [3] 5.35% | [4] -22% | [5] -2.7% | [6] -4.1%

CCCCNc1ccc2c(C)c(Cc3ccccc3)c(=O)oc2c1
inactive: [1] 9.3% | [2] -7.5% | [3] 20.3% | [4] 2.35% | [5] 4.65% | [6] -11%

OC(C1=C/C(=C\c2ccncc2)c2ccccc21)c1ccncc1 (stereo not drawn)
inactive: [4] 47.6%
active: [1] 84.7% | [2] 86.5% | [3] 96.8% | [5] 86.3% | [6] 93%

CC(=O)N1CCC(=O)/C(=C/c2ccccc2)C1
inactive: [1] 4.95% | [2] 0% | [3] 32% | [4] 15.9% | [5] 17.6% | [6] 44%

CCOC(=O)c1cc2c(OC)cc(OC)cc2oc1=O
inactive: [1] 21.8% | [2] 2.6% | [3] 25.1% | [4] 32.8% | [5] 28.9% | [6] 2.55%

C/C(CC(=O)Nc1ccc(C)c(C)c1)=N\NC(N)=S
inactive: [1] -13.8% | [2] -6.1% | [3] 1.45% | [4] 18.2% | [5] 0.05% | [6] -2.4%

CC1(C)CC(NC(=O)C(C)(C)Oc2ccc(Cl)cc2)CC(C)(C)N1
inactive: [1] 32.5% | [2] 6% | [3] 25.9% | [4] -12% | [5] 9.15% | [6] 25.8%

CC1(c2nc3ccccc3s2)CCCO1 (stereo not drawn)
inactive: [1] -6.1% | [2] 23.8% | [3] 7.6% | [4] -13.7% | [5] 7.55% | [6] 8.4%

CC(C)(C)OC(=O)N/N=C(/N)Cc1ccccc1
inactive: [1] -36.2% | [2] -3.65% | [3] -18.4% | [4] 6.5% | [5] 6.4% | [6] 5.55%

CSC(SC)=C(C(=O)c1ccc(Cl)cc1)n1c(=O)sc2cc(Br)ccc21
inactive: [1] -19% | [2] 2.45% | [3] 6.25% | [4] 0.25% | [5] 12.8% | [6] -20.4%

CCOP(=O)(OCC)/C(=C\n1ccc(=O)[nH]c1=S)C(=O)OC
inactive: [1] -54.8% | [2] -54% | [3] -27.4% | [4] -8.6% | [5] -28% | [6] -53.5%

c1ccc(C2SCCN2c2ccccc2)cc1 (stereo not drawn)
inactive: [1] 9.2% | [2] -0.35% | [3] -20.4% | [4] 9.95% | [5] 11.8% | [6] -14.4%

COc1cccc(NC(=O)CC(=O)N2N=C(N(CCC#N)c3ccc(Cl)cc3)CC2c2ccccc2)c1 (stereo not drawn)
inactive: [1] 19.1% | [2] -4.2% | [3] 19.1% | [4] 8.9% | [5] -0.15% | [6] -0.75%

BrC12c3ccccc3C(Br)(c3ccccc31)c1ccccc12
inactive: [1] 5.95% | [2] 5.6% | [3] -3.15% | [4] -7.4% | [5] -5.3% | [6] 6.2%
